Compound activity as filed in PubChem BioAssay.
D2 PAM-1 = human D2 receptor positive allosteric modulation; 360,000 tested, 0.23% active; potentiation, % (test concentration not listed); DiscoveRx D2 beta-arrestin cells, luminescence, 90 min; 100% = 57 uM dopamine signal; P14416; in the data active means potentiation above about 50%; inconclusive means mostly about 30% to 49%
Target sequence (P14416 whole entry, looked up): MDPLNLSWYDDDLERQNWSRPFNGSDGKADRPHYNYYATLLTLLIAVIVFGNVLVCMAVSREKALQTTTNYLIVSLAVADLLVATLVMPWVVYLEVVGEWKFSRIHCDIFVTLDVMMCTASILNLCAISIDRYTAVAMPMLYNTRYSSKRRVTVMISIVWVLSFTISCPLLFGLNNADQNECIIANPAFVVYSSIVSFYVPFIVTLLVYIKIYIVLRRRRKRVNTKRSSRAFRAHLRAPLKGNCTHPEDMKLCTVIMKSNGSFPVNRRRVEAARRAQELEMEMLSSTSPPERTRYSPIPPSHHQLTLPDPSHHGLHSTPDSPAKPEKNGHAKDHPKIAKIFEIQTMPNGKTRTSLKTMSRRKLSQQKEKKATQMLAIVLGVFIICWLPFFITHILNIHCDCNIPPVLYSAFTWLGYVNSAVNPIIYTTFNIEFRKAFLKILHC
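D2 cells co-treated with compound plus 50 nM dopamine (EC20) for 90 min at 37 deg C to detect potentiation. Beta-arrestin recruitment was read as enzyme-fragment luminescence after 1 h at ambient temperature. Full response was set by 57 uM dopamine.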
D2 PAM-2 = positively modulates the human D2 dopamine receptor allosterically; P14416; HEK293 T-REx D2, calcium flux, EC20 dopamine potentiation; potentiation, % at 10 µM; 340,000 tested, 0.34% active;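 active means potentiation over 3 SD above the plate norm, cut at about 30% in these data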; further: 0% is about no effect
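Potentiation of an EC20 dopamine calcium response is measured in a force-coupled, tetracycline-inducible Hek293 Trex D2 line. Compound-only kinetic reads over 180 s flag agonists before dopamine addition.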
D2 ag-1 = agonists of human D2 dopamine receptor; P14416; HEK293 T-REx D2 cells, calcium flux agonist mode; activation, % at 2 µM; 340,000 tested, 0.53% active; AID 485358;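 active means activation over 3 SD above normal in the single-dose calcium agonist read, cut at about 30% in these data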; further: 0% is about no effect
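Tetracycline-induced HEK293 Trex cells with D2 receptor force-coupled to calcium signaling, plated overnight at 30 C and loaded with no-wash calcium dye. Calcium flux read kinetically for 180 s after compound addition; responses flag agonists.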
D2 antag = D2 dopamine receptor (human) antagonism. P14416. HEK293 TREx D2 cells, calcium flux, dopamine EC80. inhibition, % at 10 µM. 340,000 tested, 2% active. AID 485344; in the data active means inhibition above about 30%; inactive means below that, where a call was filed; further: 0% is about no effect
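Tetracycline-induced HEK293 TREx cells expressing D2 receptor forced-coupled to calcium signalling, loaded with no-wash calcium dye. Compounds added and calcium flux read 180 s, then dopamine added at EC80 and read a further 180 s.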
D2 ag-2 = human D2 receptor agonism in beta-arrestin assay; P14416; DiscoveRx PathHunter D2 beta-arrestin, luminescence, 90 min; 100% = 57 uM dopamine signal; activation, % (concentration not given with the values); 360,000 tested, 0.084% active; AID 624465; in the data active means activation above about 40%; inconclusive means between about 15% and that limit
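DiscoveRx PathHunter D2 beta-arrestin cells (2,100/well) attached overnight, then compound-stimulated 90 min at 37 C in HBSS/10 mM HEPES/0.1% Tween-20 buffer; beta-galactosidase complementation read by luminescence after 1 h at ambient temperature. Dopamine 57 uM final (EC100) as control.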
Numbers without * were called inactive; ? = inconclusive; . = not tested or not shown. Hits are enriched below; roughly 2.4% of the tested compounds scored in any of these assays.

SMILES | D2 PAM-1 | D2 PAM-2 | D2 ag-1 | D2 antag | D2 ag-2
CCCCOc1ccc(C(=O)Oc2cc(C)[nH]c(=O)c2[N+](=O)[O-])cc1 | -1 | -2 | 0 | 77* | -6
Cc1cc(F)c(F)c(C(=O)N2CCCCC2C)c1Cl (configuration not stated) | -6 | 1 | 0 | -31 | -1
CC(C)CNC(=O)[C@H]1N2C(=O)c3ccccc3C2SC1(C)C (some centres not stated) | -7 | 6 | 1 | 5 | -4
O=C(O)c1cccc(CN2C(=O)c3ccccc3C2=O)c1 | -4 | 2 | 0 | -17 | -3
Cc1ccn(CCSCC(=O)O)n1 | 8 | -9 | 0 | 11 | 4
N/C(=N\OC(=O)c1ccc(Cl)cc1)c1ccc(Cl)cc1 | 86* | 0 | 0 | -19 | ?
Cc1ccc(N2C(=O)N(CC(=O)N3c4ccccc4CC3C)C(=O)C2C)cc1 (configuration not stated) | -3 | 1 | 5 | 3 | 3
Cn1cccc1-c1cc(C(=O)N/N=C/c2ccc(F)cc2)[nH]n1 | -23 | . | -3 | 61* | -2
CCc1ccc(N2CC(C(=O)OCc3csc(CC(=O)Nc4ccccc4C)n3)CC2=O)cc1 (configuration not stated) | -3 | 56* | 1 | -5 | -4
CCOc1cccc2sc(N(CCN(C)C)C(=O)c3ccc(Br)s3)nc12 | -18 | -10 | 0 | 33* | -6
CCOC(=O)c1noc2ncnc(Nc3cccc(C(F)(F)F)c3)c12 | . | 13 | 0 | . | .
Cn1nnnc1Sc1ncnc2scc(-c3ccccc3)c12 | -3 | 7 | 0 | 5 | -5
Cn1c(=O)c2c(SCC(=O)NCC3CCCO3)nc(-c3cccc(F)c3)nc2n(C)c1=O (configuration not stated) | . | -4 | 0 | . | .
CCn1cc(C(=O)O)c(=O)c2cc(F)c(N/N=C/c3ccccc3[N+](=O)[O-])cc21 | -2 | -21 | 7 | 30* | 1
COc1ccc(NC(=O)CCN2C(=O)c3ccc([N+](=O)[O-])cc3C2=O)c(OC)c1 | 56* | -2 | -1 | 1 | ?
CCSc1nnc2c(n1)OC(c1ccc(C)cc1)N(C(C)=O)c1ccccc1-2 (configuration not stated) | . | -10 | 0 | . | .
CSc1ccc(/C=C/C(=O)OCC(=O)N2CCN(S(=O)(=O)c3ccc(C)cc3C)CC2)cc1 | -4 | -2 | 0 | 41* | 3
COc1ccc(Cl)c2c1[nH]c1nc(SCc3cccnc3)nnc12 | -6 | -7 | 2 | 17 | -5
Cn1nc(-c2ccc(Cl)cc2)c2cc(C(=O)NCCCN3CCCC3)sc21 | 11 | -26 | 0 | 33* | 14
Clc1cccc(OCCCCN2CCCCC2)c1 | -4 | -25 | 1 | 77* | -4
CCC(=O)NC1CC2CCCC(C1)N2Cc1ccc(C)cc1 (configuration not stated) | -78 | -30 | 0 | 93* | -3
Cn1c(CCC(N)=O)nnc1SCC(=O)Nc1ccccc1C(=O)NC1CC1 | -6 | -7 | 1 | 31* | 4
Cc1cc(NC(=O)c2cccc(Oc3ccccc3)c2)n[nH]1 | -5 | 74* | 4 | -12 | -2
COc1ccc(OC)c(-c2csc(NC(=O)Cn3[nH]c(=O)c4ccccc4c3=O)n2)c1 | -23 | 0 | 4 | 32* | -5
COc1cc(C(=O)Nc2ccc(S(=O)(=O)NC(C)(C)C)cc2)cc(OC)c1OC | -2 | -1 | 0 | -22 | 1
SMILES | D2 PAM-1 | D2 PAM-2 | D2 ag-1 | D2 antag | D2 ag-2
CCc1ccccc1NC(=O)CN1C(=O)CCSc2ccc(S(=O)(=O)N3CCCC3)cc21 | . | -6 | 2 | . | .
COc1ccc(NC(=O)c2ccco2)c(NC(=O)c2ccc([N+](=O)[O-])cc2)c1 | -5 | -8 | 1 | -8 | 4
O=C(Nc1ccc2c(c1)OCO2)C1CCCCC1 | -2 | 6 | 0 | -2 | -2
CC(Sc1nccn1C)C(=O)Nc1ccc(Cl)cn1 (configuration not stated) | -6 | -2 | 0 | 49* | 5
CCOC(=O)CN(C(=O)CSc1nnc2c(n1)[nH]c1ccc(F)cc12)c1ccccc1 | -25 | -20 | 0 | 72* | -4
CCc1ccccc1NC(=O)NC1CC2CCC(C1)N2Cc1ccco1 (configuration not stated) | -33 | -25 | 0 | 32* | -4
O=C(N/N=C\c1cn[nH]c1-c1ccccc1)c1ccc([N+](=O)[O-])cc1 | -16 | -23 | -1 | 58* | 3
CC(C)N(Cc1ccccc1)C(=O)/C=C/c1ccccc1[N+](=O)[O-] | -5 | 14 | 0 | -1 | 0
COc1ccc(C2=Nc3ccccc3NC(=O)C2N(Cc2ccccc2)C(=O)C2=NNC(=O)CC2)cc1 (configuration not stated) | -10 | . | . | . | -4
O=C(C1CC1)N1CCN=C1SCc1ccccc1Cl | -11 | 4 | -1 | 35* | -3
CCCCn1c(N)c(N(Cc2ccccc2OC)C(=O)c2ccc([N+](=O)[O-])s2)c(=O)[nH]c1=O | 50* | -1 | 0 | -23 | ?
CCc1ccc(C(=O)NNC(=O)CN2C(=O)NC(CC)(c3ccccc3)C2=O)cc1 (configuration not stated) | -4 | -2 | -1 | 14 | -2
Cc1c(Cl)cccc1NC(=S)NC1CCN(Cc2ccccc2)CC1 | -38 | -22 | 1 | 85* | 1
CCC1(C)SC(NC(C)=O)=NN1C(C)=O (configuration not stated) | -6 | 8 | 4 | 0 | -2
Oc1ccc(NCc2ccc(OCc3ccccc3)cc2)cc1 | 14 | 8 | -1 | -5 | 40*
CCOc1ccc2[nH]c3c(NCCOC)ncnc3c2c1 | 12 | 31* | -2 | -10 | -7
COc1ccccc1CNC(=O)Nc1nc(C(N)CCc2ccccc2)cs1 (configuration not stated) | -7 | . | . | . | 6
O=C(C1CCC(CNS(=O)(=O)c2cccc3cccnc23)CC1)N1CCCC1 (configuration not stated) | -3 | -4 | -2 | 11 | 1
COC(=O)c1c(CSc2cccc(C)c2)noc1C(=O)NCc1ccco1 | -23 | -10 | -2 | 0 | -1
Cc1cc(NC(=O)CCCSc2nc(-c3ccco3)cc(C(F)(F)F)n2)n(-c2ccccc2)n1 | 24 | 33* | -1 | 2 | 0
COc1ccc(/C=C\C(=O)NCC(=O)N/N=C/c2cccc(OC)c2O)cc1 | -14 | -16 | 1 | -3 | -4
CCN1CCN(C(c2cccc(Cl)c2)c2c(O)cc(C)n(CCOC)c2=O)CC1 (configuration not stated) | . | 8 | 0 | . | .
O=C(CCCCCN1C(=O)c2ccccc2C1=O)Nc1ccccc1F | -5 | 2 | 0 | 12 | -4
O=C(Nc1ccc(-n2nncc2-c2ccco2)cc1)c1cccc(F)c1 | -13 | -3 | 0 | 42* | -2
CCC1=C(OC(=O)N(CC)CC)N2C(=O)OC(=NCCOC)[C@]2(Cc2ccccc2)[C@H]2C1=CC[C@H]1C(=O)NC(=O)[C@H]12 | -9 | -1 | 1 | 52* | 1
O=S(=O)(/N=C(/c1ccccc1)N1CCOCC1)c1ccc(F)cc1F | -6 | . | . | . | -2
